Source: PubChem (several laboratories)
NR3A LBD binder: binders of NR3A ligand-binding domain, primary screen, biophysical, differential scanning fluorimetry, uHTS. Glutamate receptor ionotropic, NMDA 3A (GRIN3A) ligand-binding domain. NR3A LBD differential scanning fluorimetry, Tm shift; 0% = protein alone, 100% = glycine-bound protein. Tm shift relative to glycine control, % at 25 µM. 2.5% of 340,000 active;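 active = melting temperature shift of at least 10% of the positive control shift, at one fixed dose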
FAS-TE inh: FAS thioesterase domain inhibitors, primary screen, biochemical, fluorescence intensity, uHTS; 0.67% of 360,000 active; recombinant FAS-TE, OMFH fluorogenic substrate, fluorescence endpoint; AID 602261, 2012; inhibition, % at 15 µM;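 active = compounds whose normalised, plate-corrected inhibition of enzyme fluorescence in the single-dose primary screen is 50% or more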;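 also: 0% = DMSO with enzyme and 100% = substrate without enzyme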
rCAG RNA binder: binders of r(CAG) RNA repeats, primary screen, biochemical, fluorescence; r(CAG) RNA repeat, TO-PRO-1 dye displacement fluorescence; inhibition, % at 3 µM; 1.3% of 370,000 active; AID 651821, 2012;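 active = inhibition above the plate cutoff, the mean of all test compounds on that plate plus 3 SD, cut at about 35% in these data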;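 also: 0% = DMSO alone and 100% = 100 µM mitoxantrone as full dye displacement; higher means more dye released from RNA so lower well fluorescence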
NadD inh: inhibitors of S. aureus NadD, primary screen, biochemical, colorimetric, uHTS; Nicotinate-nucleotide adenylyltransferase NadD (Staphylococcus aureus N315); inhibition, % at 20 µM; AID 602399, 2012; 0.78% of 360,000 active; purified NadD enzyme, colorimetric absorbance read-out; in the data active = inhibition above about 26%
FAS-TE inh conf: FAS thioesterase domain inhibitors, confirmation, biochemical, fluorescence intensity, single concentration. recombinant FAS-TE, OMFH fluorogenic substrate. inhibition, % at 15 µM. 45% of 2,300 active. shares compounds with FAS-TE inh. AID 624325, 2012;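 active = compounds inhibiting the enzyme by at least 50% at 15 µM in any one of the replicates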;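 also: 0% = enzyme with DMSO only and 100% = wells lacking enzyme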
* marks the source's active call; other numbers are inactive results; nt = no result shown. A selection: hits, their analogues and other compounds. The true share with any hit is near 4.3%.

SMILES	NR3A LBD binder	FAS-TE inh	rCAG RNA binder	NadD inh	FAS-TE inh conf
O=C(NCCc1c[nH]c2ccccc12)OCc1cn(Cc2ccc(C(F)(F)F)cc2)nn1	nt	nt	1	nt	nt
Cc1ccc(CN2C(C(=O)NC3CCCC3)CSCCS2(=O)=O)cc1 (stereo unspecified)	nt	nt	1	nt	nt
Cc1ccc(C(=O)Nc2ccc(C(=O)O)cc2NC(=O)c2ccc(C)cc2)cc1	-2	-4	21	3	nt
Cc1cc(NC(=O)c2cccc(S(=O)(=O)N3c4ccccc4CC3C)c2)no1 (stereo unspecified)	2	15	5	-6	nt
CCCC1CCC2(CCC(=O)N2CCC#N)CC1 (stereo unspecified)	nt	nt	-1	nt	nt
O=C(CNc1cc(S(=O)(=O)N2CCCC2)ccc1OCC(F)(F)F)Nc1cccc(C(F)(F)F)c1	5	64*	1	-4	18
Cc1nc2ccc([N+](=O)[O-])cc2c(=O)n1Cc1ccc(F)cc1	1	71*	-1	10	75*
COC(=O)C1=C(C)N(CC(C)C)C(=S)NC1c1cccc(F)c1 (stereo unspecified)	nt	nt	0	nt	nt
CCS(=O)(=O)Nc1ccc2c(c1)C(=O)N(C)[C@@H]1CC[C@H](CC(=O)N3CCCCC3)O[C@H]1CO2	nt	nt	1	nt	nt
CC(C)(C)c1ccc(OCCC(=O)OCC(=O)N2c3ccccc3NC(=O)C2(C)C)cc1	-6	56*	-2	-6	66*
CCOC(=O)CCSc1nc2c(c(C(F)(F)F)c1C#N)CCC2	-13	71*	0	-3	65*
CCOc1cc(/C=N/Nc2nc(N3CCCCC3)nc(N3CCCCC3)n2)ccc1OC(=O)c1ccco1	1	71*	0	25	2
Cc1ccc(S(=O)(=O)N(C)C)cc1NC(=O)[C@H](Cc1ccccc1)N1C(=O)c2ccccc2C1=O	4	53*	5	-1	30
Cc1cc(C)nc(NS(=O)(=O)c2ccc(N/C=C\C(=O)c3ccc(Cl)cc3)cc2)n1	-10	-3	23	7	nt
N#Cc1cccc(-n2c(-c3ccccc3)nnc2-c2ccccc2)c1C#N	-8	58*	0	-7	17
C[C@]12C(=O)N(c3ccc(Cl)cc3)C(=O)N1[C@H]1c3ccccc3OC[C@@H]1[C@H]2c1ccccc1	1	93*	nt	10	12
COc1ccc(S(=O)(=O)N2CCOCC2)cc1C(=O)Nc1ccc(N2CCCCCC2)cc1	-1	62*	5	20	23
O=C(OCC(=O)N1CCc2ccccc2C1)c1cccc([N+](=O)[O-])c1	0	56*	-6	-2	67*
O=C(Cn1cnc2cc([N+](=O)[O-])ccc2c1=O)Nc1ccc2c(c1)OCO2	-1	75*	9	7	53*
COC(=O)C1CN(Cc2ccc(Cl)cc2)CCS(=O)(=O)N1Cc1cn(Cc2ccc(OC)cc2)nn1 (stereo unspecified)	nt	nt	1	nt	nt
COC(=O)C1=C(C)N(Cc2cccc(C(F)(F)F)c2)C(=NCc2ccc3c(c2)OCO3)NC1c1cccc(Cl)c1 (stereo unspecified)	nt	nt	6	nt	nt
CCN1C(=O)[C@H]2[C@@H](c3ccc(-c4ccc5c(c4)OCO5)cc3)N[C@@](Cc3ccccc3)(C(=O)OC)[C@H]2C1=O	-4	67*	6	16	32
NS(=O)(=O)c1ccc(N/C=C\C(=O)c2ccc(F)cc2)cc1	-6	-1	0	-2	nt
COC(=O)c1c(NC(=O)Cn2cc([N+](=O)[O-])cn2)sc2c1CCC2	-1	51*	14	-3	12
O=[N+]([O-])c1ccc(CSc2ccc(S(=O)(=O)N3CCCC3)cn2)cc1	0	58*	nt	-2	54*
SMILES	NR3A LBD binder	FAS-TE inh	rCAG RNA binder	NadD inh	FAS-TE inh conf
C/C(C=Nn1c(-c2ccc(F)cc2)n[nH]c1=S)=C/c1ccco1	nt	nt	34	nt	nt
COc1ccc(C(=O)/C(C#N)=N/Nc2ccccc2[N+](=O)[O-])cc1	2	-1	16	-2	nt
CC(C)(C)C(=O)OC12CCCN(C1)/C(=C/c1cccnc1)C2 (stereo unspecified)	nt	nt	1	nt	nt
CC(C)(CNC(=O)c1ccc([N+](=O)[O-])c(Cl)c1)CNC(=O)c1ccc([N+](=O)[O-])c(Cl)c1	3	56*	8	-7	63*
CCOC(=O)c1sc(NC(=O)c2ccc(C)s2)cc1C	10	5	12	-8	nt
Cc1nc(-c2ccc([N+](=O)[O-])cc2)nc2[nH]ccc(=O)c12	-1	3	1	7	nt
C=CCN1C(C(=O)OCC)CSCCS1(=O)=O (stereo unspecified)	nt	nt	2	nt	nt
CCCCCN1CCCCC(NC(=O)c2cccc(F)c2)C1=O (stereo unspecified)	nt	nt	-3	nt	nt
COc1cc(OC)cc(-c2nnc(Nc3nc4c(F)cccc4s3)o2)c1	-19	16	25	22	nt
COc1ccc(CC(=O)Oc2ccc(C(C)(C)C)cc2)cc1S(=O)(=O)N1CCOCC1	-1	60*	3	-6	15
COc1ccc(OC)c(COC(=O)c2cc([N+](=O)[O-])ccc2N2CCOCC2)c1	-3	54*	3	-4	51*
O=C(NC(=S)Nc1ccccc1)c1cc([N+](=O)[O-])ccc1N1CCOCC1	-5	58*	3	-5	51*
O=C(Nc1ncc(S(=O)(=O)c2ccc([N+](=O)[O-])cc2)s1)c1cccc2ccccc12	11*	56*	12	24	7
Cc1cc(NS(=O)(=O)c2ccc(NC(=O)CSc3nnc(-c4ccco4)n3Cc3ccco3)cc2)nc(C)n1	1	-5	17	5	nt
O=C(CNS(=O)(=O)c1cc2ccccc2s1)N1CCN(c2ccccn2)CC1	nt	nt	3	nt	nt
CC(C)CC1NC(=O)c2cc3ccccc3cc2-n2c1nc1cc(Cl)ccc1c2=O (stereo unspecified)	nt	82*	4	20	17
COC(=O)[C@]12C[C@H](CC(=O)NCc3ccc(C)o3)C(=O)N(Cc3ccccc3)C1=C[C@H](C1CCCC1)O[C@@H]2C	nt	nt	5	nt	nt
O=S1(=O)c2ccc(N3CC[C@@H](O)C3)cc2OCCCN1C1CC1	nt	nt	7	nt	nt
Cc1ccc(S(=O)(=O)N2CCN(C(=O)c3ccc(N4CCC(C)CC4)c([N+](=O)[O-])c3)CC2)cc1	-1	54*	6	4	14
CN(C)S(=O)(=O)c1ccc(-c2csc(-c3cccnc3)n2)cc1	0	75*	15	-7	78*
Cc1ccc(CN2CCCCC(NC(=O)c3cccc(C(F)(F)F)c3)C2=O)cc1 (stereo unspecified)	nt	nt	0	nt	nt
